# The campaign covered roughly 39,000 compounds. About 3,300 (8.5%) were called active. The list comes from a sample in which actives are over-represented; it also holds similar structures and randomly drawn compounds.
# Tested on: HepG2
# Experiment: cytotoxicity call (relative viability < 0.9)
# Conditions: 10 µM
row,SMILES,cytotoxicity call
1,Cc1ccc(S(=O)(=O)N(C)C[C@@H]2Oc3ccc(N(C)C)cc3CC(=O)N([C@H](C)CO)C[C@H]2C)cc1,inactive
2,C[C@@H]1CN([C@H](C)CO)C(=O)Cc2cc(NC(=O)Cc3ccccc3)ccc2O[C@H]1CN(C)Cc1ccc(C(F)(F)F)cc1,inactive
3,CCC1OC(=O)C(C)C(OC2CC(C)(OC)C(O)C(C)O2)C(C)C(OC2OC(C)CC(N(C)C)C2O)C(C)(O)CC(C)CN(C)C(C)C(O)C1(C)O (centres undefined),inactive
4,N#CCC(=O)Nc1ccncc1,inactive
5,Cc1ccc(S(=O)(=O)N(C)C[C@H]2OCCCC[C@H](C)Oc3ccc(NS(=O)(=O)c4ccc(Cl)cc4)cc3C(=O)N([C@@H](C)CO)C[C@@H]2C)cc1,active
6,C[C@@H]1CCCCO[C@H](CN(C)C(=O)Nc2ccc(C(F)(F)F)cc2)[C@H](C)CN([C@@H](C)CO)C(=O)c2cc(NS(=O)(=O)c3ccccc3)ccc2O1,active
7,COc1cc(C)ccc1S(=O)(=O)N1[C@@H]2CC[C@@H](C2)[C@H]1c1nc2cccc(OCc3ccc(F)cc3)c2[nH]1,inactive
8,CS(=O)(=O)N1CCOC[C@@]2(C1)CN(S(=O)(=O)C1CC1)CCO2,inactive
9,COc1ccc(NC(=O)Nc2ccc3c(c2)C(=O)N([C@H](C)CO)C[C@H](C)[C@@H](CN(C)S(C)(=O)=O)O3)cc1,inactive
10,O=C(c1ccccc1Cl)n1c2ccccc2c2ccccc21,active
11,C[C@H](CO)N1C[C@H](C)[C@H](CN(C)Cc2ccc(Oc3ccccc3)cc2)Oc2ccc(NC(=O)c3ccncc3)cc2C1=O,active
12,C[C@H](CO)N1C[C@H](C)[C@H](CN(C)Cc2ccc(C(=O)Nc3ccccc3N)cc2)Oc2ccc(NC(=O)Nc3ccc(F)cc3)cc2CC1=O,inactive
13,CO[C@@H]1CN(C)C(=O)c2ccc(NS(C)(=O)=O)cc2OC[C@@H](C)N(C(=O)C2CCCCC2)C[C@H]1C,inactive
14,CC(C)NC(=O)N(C)C[C@@H]1OCCCC[C@@H](C)Oc2ccc(NC(=O)Nc3cccc4ccccc34)cc2C(=O)N([C@H](C)CO)C[C@@H]1C,inactive
15,C[C@@H]1CN([C@H](C)CO)C(=O)c2cc(NC(=O)Nc3ccc(F)cc3)ccc2O[C@@H](C)CCCCO[C@H]1CN(C)Cc1ccc(C(F)(F)F)cc1,active
16,Cc1noc(C)c1S(=O)(=O)Nc1cccc2c1O[C@@H](CN(C)C(=O)Nc1ccccc1)[C@@H](C)CN([C@@H](C)CO)C2=O,inactive
17,C[C@@H]1CN([C@H](C)CO)C(=O)c2cc(Br)cnc2O[C@H]1CN(C)C(=O)Nc1ccccc1F,inactive
18,Cc1noc(C)c1NC(=O)Nc1ccc2c(c1)C(=O)N([C@H](C)CO)C[C@H](C)[C@H](CN(C)C(=O)C1CCCCC1)OCCCC[C@@H](C)O2,inactive
19,C[C@@H]1CN([C@@H](C)CO)C(=O)Cc2cc(NS(=O)(=O)c3cn(C)cn3)ccc2O[C@@H]1CN(C)S(=O)(=O)c1cccs1,inactive
20,C=C1[C@@H]2[C@H]3OC(=O)[C@@H](C)[C@@H]3[C@@H](O[C@@H]3O[C@H](CO)[C@@H](O)[C@H](O)[C@H]3O)CC(=C)[C@@H]2C[C@@H]1O,inactive
21,COc1ccc(CN(C)C[C@H]2Oc3c(NS(C)(=O)=O)cccc3C(=O)N([C@@H](C)CO)C[C@H]2C)cc1,inactive
22,COCC#Cc1ccc2c(c1)O[C@H](CN(C)C(=O)C1CCCCC1)[C@@H](C)CN([C@@H](C)CO)S2(=O)=O,inactive
23,C[C@H](CO)N1C[C@H](C)[C@H](CN(C)Cc2ccc(C(=O)Nc3ccccc3N)cc2)Oc2ccc(NC(=O)Nc3ccccc3)cc2CC1=O,inactive

row,SMILES,cytotoxicity call
1,CN(C)c1nc(SCC(N)=O)nc(N(C)C)n1,inactive
2,COc1ccc(NC(=O)N(C)C[C@@H]2Oc3ncc(C#CC(C)C)cc3C(=O)N([C@@H](C)CO)C[C@@H]2C)cc1,inactive
3,C[C@@H]1CN([C@@H](C)CO)C(=O)c2cc(NC(=O)Nc3ccc(F)cc3)ccc2O[C@H]1CN(C)Cc1ccc(-c2ccccc2)cc1,active
4,COc1ccc(S(=O)(=O)Nc2ccc3c(c2)C(=O)N([C@H](C)CO)C[C@@H](C)[C@H](CN(C)C(=O)CCC(F)(F)F)OCCCC[C@@H](C)O3)cc1,inactive
5,COc1ccc(CN(C)C[C@@H]2OCCCC[C@H](C)Oc3ccc(NC(=O)Nc4cccc5ccccc45)cc3C(=O)N([C@H](C)CO)C[C@@H]2C)cc1,inactive
6,C[C@@H]1CN([C@@H](C)CO)C(=O)c2cc(NC(=O)Nc3ccc(F)cc3)ccc2O[C@@H](C)CCCCO[C@@H]1CN(C)Cc1ccc(C(F)(F)F)cc1,inactive
7,C[C@H](CO)N1C[C@H](C)[C@H](CN(C)C(=O)Nc2ccc3c(c2)OCO3)Oc2ccc(NS(=O)(=O)c3cn(C)cn3)cc2CC1=O,inactive
8,C[C@H]1CN([C@@H](C)CO)C(=O)c2cccc(NC(=O)c3nc4ccccc4s3)c2O[C@@H]1CN(C)C(=O)Nc1cccc2ccccc12,inactive
9,Cc1ccc(S(=O)(=O)Nc2ccc3c(c2)C(=O)N([C@H](C)CO)C[C@H](C)[C@H](CN(C)C(=O)CCC(F)(F)F)OCCCC[C@@H](C)O3)cc1,inactive
10,O=C(C[C@H]1CC[C@H](NC(=O)c2ccc(F)cc2)[C@H](CO)O1)NCc1ccncn1,inactive
11,COc1ccc(S(=O)(=O)Nc2ccc3c(c2)C(=O)N([C@@H](C)CO)C[C@@H](C)[C@@H](CN(C)Cc2ccc(C(=O)O)cc2)OCCCC[C@@H](C)O3)cc1,inactive
12,C[C@@H]1CN([C@H](C)CO)C(=O)Cc2cc(NC(=O)Cn3cnnn3)ccc2O[C@H]1CN(C)Cc1ccc(Oc2ccccc2)cc1,inactive
13,C[C@H]1CN([C@@H](C)CO)S(=O)(=O)c2ccc(C#CCC3CCCC3)cc2O[C@H]1CN(C)C(=O)CN(C)C,active
14,C[C@@H]1CN([C@@H](C)CO)C(=O)Cc2cc(NC(=O)c3ccncc3)ccc2O[C@@H]1CN(C)Cc1ccc2c(c1)OCO2,inactive
15,C=CCN1C(=O)[C@]2(O[C@H](CCn3cc(CCO)nn3)[C@@H]([Si](C)(C)c3ccc(OC)cc3)[C@@H]2C)c2cc(N3CCC3=O)ccc21,inactive
16,C[C@@H]1CCCCO[C@@H](CN(C)S(=O)(=O)c2cn(C)cn2)[C@H](C)CN([C@H](C)CO)C(=O)c2cc(N(C)C)ccc2O1,inactive
17,C[C@@H]1CN([C@H](C)CO)C(=O)CCCn2cc(nn2)CO[C@H]1CN(C)Cc1cccc2c1OCCCO2,inactive
18,Cc1ccc(S(=O)(=O)Nc2ccc3c(c2)CC(=O)N([C@@H](C)CO)C[C@H](C)[C@H](CN(C)Cc2ccc(Oc4ccccc4)cc2)O3)cc1,inactive
19,COc1ccc(CN(C)C[C@@H]2OCCCC[C@H](C)Oc3ccc(NS(=O)(=O)c4ccc(C)cc4)cc3C(=O)N([C@H](C)CO)C[C@H]2C)cc1,inactive
20,C[C@@H]1CCCCO[C@H](CN(C)Cc2ccccc2)[C@H](C)CN([C@H](C)CO)C(=O)c2cc(NC(=O)Nc3cccc4ccccc34)ccc2O1,active
21,CN(C)CC(=O)N[C@@H]1CC[C@@H](CCNS(=O)(=O)c2ccccc2)O[C@@H]1CO,active
22,Cc1ccc(S(=O)(=O)Nc2ccc3c(c2)C(=O)N([C@H](C)CO)C[C@@H](C)[C@H](CN(C)Cc2ccc4c(c2)OCO4)OCCCC[C@H](C)O3)cc1,active
23,C[C@H](C(=O)N(C)C[C@H]1OCc2ccccc2-c2c(n(C)c3ccccc23)C(=O)N([C@@H](C)CO)C[C@@H]1C)c1ccccc1,active

row,SMILES,cytotoxicity call
1,Cc1ccc(F)cc1NC(=O)CN,inactive
2,C[C@@H]1CCCCO[C@@H](CN(C)C(=O)Cc2ccccc2)[C@@H](C)CN([C@@H](C)CO)C(=O)c2cc(NC(=O)Nc3ccc(F)cc3)ccc2O1,inactive
3,C[C@@H]1CN([C@@H](C)CO)C(=O)Cc2cc(NC(=O)C3CCCCC3)ccc2O[C@H]1CN(C)Cc1ccc(Cl)c(Cl)c1,inactive
4,CS(=O)(=O)Nc1ccc2c(c1)[C@@H]1C[C@@H](CC(=O)NCc3ccc(-c4ccccc4)cc3)O[C@@H](CO)[C@@H]1O2,inactive
5,C[C@H]1C/C(=C\N(C)C)C(=O)C1=O,active
6,C[C@H]1CCCCO[C@H](CN(C)C(=O)NC2CCCCC2)[C@@H](C)CN([C@@H](C)CO)C(=O)c2cc(NC(=O)c3ccccc3)ccc2O1,inactive
7,Cc1noc(C)c1S(=O)(=O)Nc1ccc2c(c1)C(=O)N([C@H](C)CO)C[C@H](C)[C@H](CN(C)Cc1ccc(C(F)(F)F)cc1)OCCCC[C@H](C)O2,inactive
8,C[C@H](CO)N1C[C@H](C)[C@@H](CN(C)C(=O)Nc2cccc3ccccc23)OCCCC[C@H](C)Oc2ccc(NC(=O)Cc3ccccc3)cc2C1=O,inactive
9,CCO[C@H]1CC(C)(C)NC(=S)N1,inactive
10,C[C@H]1CCCCO[C@@H](CN(C)CC2CCCCC2)[C@@H](C)CN([C@@H](C)CO)C(=O)c2cc(NC(=O)Nc3ccc(C(F)(F)F)cc3)ccc2O1,active
11,C[C@H]1CCCCO[C@H](CN(C)C(=O)Nc2ccc(C(F)(F)F)cc2)[C@@H](C)CN([C@@H](C)CO)C(=O)c2cc(NC(=O)Nc3cccc4ccccc34)ccc2O1,inactive
12,N=C(N)Nc1nc2ccccc2[nH]1,inactive
13,CC(=O)N1CCc2n[nH]c(C(=O)N3CCOCC3)c2C1,inactive
14,C[C@H]1CCCCO[C@@H](CN(C)Cc2ccccc2)[C@@H](C)CN([C@@H](C)CO)C(=O)c2cc(NC(=O)Nc3ccc(C(F)(F)F)cc3)ccc2O1,active
15,C[C@H]1CN([C@@H](C)CO)C(=O)c2cccc(NS(=O)(=O)c3ccc(F)cc3)c2O[C@H]1CN(C)S(=O)(=O)c1ccc(F)cc1,inactive
16,C[C@@H]1CN([C@@H](C)CO)C(=O)c2cc(C#Cc3ccccc3F)cnc2O[C@H]1CN(C)C(=O)Cc1ccncc1,inactive
17,CN(C)CC(=O)N[C@@H]1CC[C@H](CCNS(=O)(=O)c2ccccc2)O[C@H]1CO,inactive
18,COc1ccc(S(=O)(=O)N(C)C[C@H]2Oc3ccc(NC(=O)CCC(F)(F)F)cc3CC(=O)N([C@H](C)CO)C[C@H]2C)cc1,inactive
19,c1cc2c(cc1-c1nn[nH]n1)OCO2,inactive
20,Cc1ccc(S(=O)(=O)N(C)C[C@@H]2Oc3cc(C#Cc4ccccc4)ccc3S(=O)(=O)N([C@H](C)CO)C[C@H]2C)cc1,inactive
21,C[C@H](CO)N1C[C@H](C)[C@H](CN(C)C(=O)Nc2ccc(C(F)(F)F)cc2)OCCCC[C@H](C)Oc2ccc(NC(=O)Nc3cccc4ccccc34)cc2C1=O,inactive
22,C[C@@H]1CCCCO[C@@H](CN(C)Cc2ccc(Cl)c(Cl)c2)[C@@H](C)CN([C@@H](C)CO)C(=O)c2cc(NS(C)(=O)=O)ccc2O1,inactive
23,CC(C)c1ccc2c(ccc[n+]2C)c1,inactive
